Results on 40 molecules are retold here after PubChem BioAssay.

The structures appear in SMILES notation. Calls of active or inactive are those of the source.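 How the source made its calls: active means visual image review flags a hit and inhibition of aggregation exceeds 20%; inconclusive means visual hit but inhibition at or below 20%; inactive means no hit on visual image review.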

This experiment is described as follows: inhibitors of mutant huntingtin aggregation, primary screen, imaging, exon1htt(103Q)mCFP cells, high-content imaging (AID 483).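 Further: compound exposure lasted 3 days before fixation.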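 On nuclei count: percent of the per-plate median nuclei count of sample wells.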 The conditions noted are these: exon1htt(103Q)mCFP cell line, aggregate imaging, at 2 µM; inhibition of aggregation: stronger effect = higher value; nuclei count: measured here: cell count, toxicity.
Take `CCN(C(C)=O)c1nnc(CSc2nc3ccccc3s2)s1`: the nuclei count amounted to 96.4% and the inhibition of aggregation was 10.2% (inactive).
For `CC(=O)NC1(C(F)(F)F)NC(=O)N(CC(C)C)C1=O` (stereo not given), in that order: 97.6% and -8.3% (inactive).
Take `CCOc1ccc2nc(Nc3nc4c(c(=O)[nH]3)CCC4)nc(C)c2c1`: the nuclei count was 112% and the inhibition of aggregation is -12.1% (inactive).
As for `CCOC(=O)N1CCC(NC(=O)CCC(=O)N2CC(C)Oc3ccc(Cl)cc32)CC1` (stereo not given), the nuclei count turned out to be 81.9% and the inhibition of aggregation was -2.6% (inactive).
As to `Cc1ccccc1C(=O)NC1CCN(Cc2nnnn2Cc2ccccc2)CC1`, the inhibition of aggregation was -10.9% (inactive) and the nuclei count was found to be 110%.
With `Cc1ccc2c(c1)CCCN2C(=O)C1CCCO1` (stereo not given), the inhibition of aggregation was 7.6% (inactive) and the nuclei count turned out to be 95%.
The like results for `CCCCc1ccc(NC(=O)C2CCCO2)cc1` (stereo not given) were, in that order, -7.2% (inactive) and 105%.
The like results for `CC(=O)c1cccc(NC(=O)NCc2ccccn2)c1` were, in that order, -1.1% (inactive) and 132%.
The like results for `Cc1ccc(OC(=O)CCC(=O)OCCCC(F)(F)C(F)(F)F)cc1` were, in that order, 4.9% (inactive) and 103%.
Regarding `O=C(CSc1nc2ccccc2o1)NC(=O)NCc1ccco1`, the nuclei count stood at 94.8% and the inhibition of aggregation was -12.3% (inactive).
The like results for `Cc1ccccc1CN1CCN(C(=O)c2cccc(F)c2)CC1` were, in that order, 91.7% and 14.5% (inactive).
Turning to `CCOC(=O)C1=C(C)NC(=O)NC1c1ccc(Br)s1` (stereo not given), the nuclei count amounted to 105% and the inhibition of aggregation is 5.5% (inactive).
In the case of `COc1cccc(C(=O)n2cnnc2N)c1OC`, the nuclei count turned out to be 109% and the inhibition of aggregation is 1% (inactive).
With `CN(C)S(=O)(=O)c1ccc(S(=O)(=O)N(Cc2ccco2)Cc2ccccc2Cl)cc1`, the inhibition of aggregation was 0.8% (inactive) and the nuclei count came out at 98.9%.
On to `CCOc1ccc(S(=O)(=O)Nc2cccc(Cl)c2)cc1`, for which the inhibition of aggregation was -0.3% (inactive) and the nuclei count turned out to be 78.4%.
For `CN(C)CCCN1C(=O)c2oc3ccc(Cl)cc3c(=O)c2C1c1cccnc1` (stereo not given), in that order: -16.3% (inactive) and 112%.
Turning to `COc1ccccc1N1CCN(Cc2nnnn2CCc2ccccc2)CC1`, the inhibition of aggregation is 2% (inactive) and the nuclei count came out at 99.9%.
For the molecule `COc1ccc(-c2noc(COc3ccc(Cl)c(C)c3)n2)cc1`, the inhibition of aggregation was -13.5% (inactive) and the nuclei count was found to be 103%.
For `CN(CC(=O)Nc1sccc1C#N)C1CCCCC1`, in that order: -178% (inactive) and 7.1%.
The like results for `COc1ccccc1-c1cc2nc(C)c(CCC(=O)NCc3ccco3)c(C)n2n1` were, in that order, -15.4% (inactive) and 115%.
As for `Cc1cc(C)c2cc3c(ccn3C3OC[C@H](O)[C@H](O)[C@H]3O)cc2n1` (stereo not given in full), the inhibition of aggregation is -19.6% (inactive) and the nuclei count was determined as 121%.
In the case of `CCOc1cc(NC(=O)c2ccccn2)c(OCC)cc1NC(=O)CC(C)C`, the nuclei count came to 115% and the inhibition of aggregation was -0.3% (inactive).
For `COc1ccc(S(=O)(=O)N(CCN2CCOCC2)Cc2cc(OC)ccc2OC)cc1`, the nuclei count worked out at 102% and the inhibition of aggregation is -25.8% (inactive).
For `CC1(C)CC(=O)CC(C)(C)N1OC(=O)c1ccccn1`, the nuclei count is 97.7% and the inhibition of aggregation is -6.4% (inactive).
As to `Nc1ccc(-n2c(N)c(C(=O)NCc3ccc4c(c3)OCO4)c3nc4ccccc4nc32)cc1`, the inhibition of aggregation is 16.7% (inactive) and the nuclei count was 93.9%.
For the molecule `CC12CCC(C(=O)O)(c3nc(C#N)c(C#N)nc31)C2(C)C` (stereo not given), the inhibition of aggregation was 26.3% (inactive) and the nuclei count was found to be 90.9%.
On to `CN(C)c1ccc(C(=O)OCC(=O)NC2CCCCC2)cc1`, for which the inhibition of aggregation was 4.3% (inactive) and the nuclei count is 90.3%.
The like results for `CCOC(=O)N1CCN(Cc2nc3c(c(=O)[nH]c(=O)n3C)n2Cc2cc(C)ccc2C)CC1` were, in that order, -78% (inactive) and 115%.
The like results for `C#CC1(O)CC(C)N(C)C(C)C1` (stereo not given) were, in that order, 41.8% (active) and 71.2%.
For `O=C(CN(CC1CCCO1)C(=O)CCC(=O)Nc1ccccn1)NCC1CCCO1` (stereo not given), in that order: -13.7% (inactive) and 122%.
Consider `CC(=O)c1ccc2c3c(cccc13)C(=O)N(c1c(C)nn(C)c1C)C2=O`, for which the inhibition of aggregation was -24.6% (inactive) and the nuclei count came out at 108%.
In the case of `CC(C)[C@H](NC(=O)NCc1ccc(Cl)cc1)C(=O)O`, the nuclei count turned out to be 70.5% and the inhibition of aggregation is 20.4% (inactive).
Take `COc1ccc(-n2c(Cc3cccn3C)nnc2SCC(=O)Nc2cccc(Cl)c2)cc1`: the inhibition of aggregation is 22.4% (inactive) and the nuclei count was determined as 85.2%.
Turning to `COC(=O)/C=c1\sc2ncnn2c1=O`, the inhibition of aggregation was 6.6% (inactive) and the nuclei count turned out to be 111%.
On to `COCc1nnc(NC(=O)c2ccc(NC(C)=O)cc2)s1`, for which the inhibition of aggregation is -4.2% (inactive) and the nuclei count amounted to 95.9%.
Consider `Cc1cc(/C=N/n2cnnc2)c(C)n1-c1cccc(Cl)c1`, for which the inhibition of aggregation is 31% (inactive) and the nuclei count worked out at 32.1%.
For the molecule `C=CCNC(=O)C1CC(=O)N(c2ccc(OCC(=O)Nc3ccc(OC)cc3)cc2)C1` (stereo not given), the inhibition of aggregation was 7.7% (inactive) and the nuclei count amounted to 104%.
As to `Cc1cc2c(cc(C(=O)OCC(=O)NCc3cccs3)n2C(C)C)o1`, the inhibition of aggregation was 7.7% (inactive) and the nuclei count is 106%.
With `COc1ccc(C)cc1C(=O)CCC(=O)Nc1ccccc1N1CCOCC1`, the nuclei count is 103% and the inhibition of aggregation was 3.1% (inactive).
Turning to `CC(C)(C)c1ccc(-c2nnc(SCCC#N)n2C2CCCC2)cc1`, the nuclei count was determined as 115% and the inhibition of aggregation is 10.8% (inactive).
